# Source: publication PMC7862700, “An all-to-all approach to the identification of sequence-specific readers for epigenetic DNA modifications on cytosine”
# How the values were obtained:
# Assay in all cases: DAPPL (digital affinity profiling via proximity ligation, sequencing); 10 mM Tris-HCl pH 7.5, 50 mM NaCl, 1 mM DTT, 4% glycerol, room temperature, 30 min; GST-TFs on glutathione beads, 16-mer random dsDNA library, 0.1% formaldehyde crosslink after washing; high values mean tight binding
# Settings in all cases: protein: recombinant; tags: N-terminal GST; dsDNA, one strand shown
# [1] = biological target: T1, FLI1 (Homo sapiens, UniProt Q01543 1-452)
# T1 sequence: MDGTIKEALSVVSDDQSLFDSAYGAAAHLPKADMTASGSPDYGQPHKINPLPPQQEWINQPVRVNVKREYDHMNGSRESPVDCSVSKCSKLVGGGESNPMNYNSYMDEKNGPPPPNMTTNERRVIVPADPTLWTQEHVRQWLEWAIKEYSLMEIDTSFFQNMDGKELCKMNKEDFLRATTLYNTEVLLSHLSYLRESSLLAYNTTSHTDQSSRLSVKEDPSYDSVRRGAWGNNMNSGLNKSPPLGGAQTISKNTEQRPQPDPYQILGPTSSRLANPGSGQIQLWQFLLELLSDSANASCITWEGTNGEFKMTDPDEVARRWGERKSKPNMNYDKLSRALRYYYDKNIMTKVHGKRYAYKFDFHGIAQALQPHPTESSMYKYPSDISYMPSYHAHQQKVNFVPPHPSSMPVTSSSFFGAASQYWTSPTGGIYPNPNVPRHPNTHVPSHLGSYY
# How it was run: (§1)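 Sequencing on an Illumina NextSeq500 followed washing, crosslinking with 0.1% formaldehyde, proximity ligation (BsaI/T4 ligase, 1 h, 37 °C) and PCR amplification of pools that had been incubated for 30 min at room temperature with 200 nmole of a random double-stranded 16-mer DNA library in Tris/NaCl/DTT/glycerol buffer. Each pool held DNA-barcoded human transcription factors, expressed in yeast as GST fusions and captured on glutathione beads, plus a tag-only sample. Binding signal is a hexamer's read frequency for a factor divided by its frequency in the tag-only sample.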
# [2] = biological target: T2, ELK1 (Homo sapiens, UniProt P19419 1-428)
# T2 sequence: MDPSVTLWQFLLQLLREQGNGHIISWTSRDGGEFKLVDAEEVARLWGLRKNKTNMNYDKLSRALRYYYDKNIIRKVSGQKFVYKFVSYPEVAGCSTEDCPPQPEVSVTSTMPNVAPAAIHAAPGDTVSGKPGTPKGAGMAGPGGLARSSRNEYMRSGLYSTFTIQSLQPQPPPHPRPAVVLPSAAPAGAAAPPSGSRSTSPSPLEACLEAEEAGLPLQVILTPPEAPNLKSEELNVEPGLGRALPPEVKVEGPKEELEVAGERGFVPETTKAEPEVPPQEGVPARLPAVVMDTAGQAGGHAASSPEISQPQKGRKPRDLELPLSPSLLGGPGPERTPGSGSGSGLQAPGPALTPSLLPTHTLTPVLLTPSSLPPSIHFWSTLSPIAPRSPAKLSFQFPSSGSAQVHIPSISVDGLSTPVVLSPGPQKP
# How it was run: as §1
# [3] = biological target: T3, GABPA (Homo sapiens, UniProt Q06546 1-454)
# T3 sequence: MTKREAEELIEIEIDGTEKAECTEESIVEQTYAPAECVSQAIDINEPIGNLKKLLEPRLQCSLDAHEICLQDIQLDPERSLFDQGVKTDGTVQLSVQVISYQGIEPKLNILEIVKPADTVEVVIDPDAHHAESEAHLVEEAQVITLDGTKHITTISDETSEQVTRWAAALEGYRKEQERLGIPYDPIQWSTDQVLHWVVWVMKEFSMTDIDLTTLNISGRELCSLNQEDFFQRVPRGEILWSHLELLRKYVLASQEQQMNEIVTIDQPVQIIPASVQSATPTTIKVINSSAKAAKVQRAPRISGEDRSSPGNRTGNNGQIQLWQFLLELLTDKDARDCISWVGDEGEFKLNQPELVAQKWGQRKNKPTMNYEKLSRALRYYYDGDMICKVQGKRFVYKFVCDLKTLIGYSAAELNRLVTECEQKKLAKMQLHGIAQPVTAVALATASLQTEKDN
# How it was run: as §1
# [4] = biological target: T4, ERG (Homo sapiens, UniProt P11308 1-479)
# T4 sequence: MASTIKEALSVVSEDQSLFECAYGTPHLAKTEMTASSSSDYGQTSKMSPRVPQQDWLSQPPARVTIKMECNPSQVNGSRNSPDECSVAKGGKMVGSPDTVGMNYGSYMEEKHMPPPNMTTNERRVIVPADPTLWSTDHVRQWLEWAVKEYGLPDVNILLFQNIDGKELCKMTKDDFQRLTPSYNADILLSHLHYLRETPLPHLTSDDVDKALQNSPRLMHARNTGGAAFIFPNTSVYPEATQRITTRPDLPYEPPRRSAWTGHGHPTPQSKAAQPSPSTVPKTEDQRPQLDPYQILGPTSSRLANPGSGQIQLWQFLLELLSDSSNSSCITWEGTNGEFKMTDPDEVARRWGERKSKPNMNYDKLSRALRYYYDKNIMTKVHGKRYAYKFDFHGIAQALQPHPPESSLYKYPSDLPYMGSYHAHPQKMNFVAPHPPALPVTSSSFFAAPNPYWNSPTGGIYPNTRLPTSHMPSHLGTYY
# How it was run: as §1
# [5] = biological target: ELF1 (Homo sapiens, UniProt P32519 1-619)
# How it was run: as §1
# [6] = biological target: T5, EHF (Homo sapiens, UniProt Q9NZC4 1-300)
# T5 sequence: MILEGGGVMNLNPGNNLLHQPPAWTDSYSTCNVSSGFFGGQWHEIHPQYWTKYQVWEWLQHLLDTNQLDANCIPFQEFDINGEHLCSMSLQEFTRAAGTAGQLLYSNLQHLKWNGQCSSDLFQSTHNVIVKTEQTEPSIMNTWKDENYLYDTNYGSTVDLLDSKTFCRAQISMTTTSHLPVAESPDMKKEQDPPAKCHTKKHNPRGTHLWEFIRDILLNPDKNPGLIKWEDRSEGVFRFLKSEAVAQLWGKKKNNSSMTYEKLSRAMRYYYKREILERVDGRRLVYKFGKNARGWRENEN
# How it was run: as §1
# [7] = biological target: SPI1 (Homo sapiens, UniProt P17947 1-270)
# How it was run: as §1
# [8] = biological target: SPIB (Homo sapiens, UniProt Q01892 1-262)
# How it was run: as §1
# [9] = biological target: T6, ELK3 (Homo sapiens, UniProt P41970 1-407)
# T6 sequence: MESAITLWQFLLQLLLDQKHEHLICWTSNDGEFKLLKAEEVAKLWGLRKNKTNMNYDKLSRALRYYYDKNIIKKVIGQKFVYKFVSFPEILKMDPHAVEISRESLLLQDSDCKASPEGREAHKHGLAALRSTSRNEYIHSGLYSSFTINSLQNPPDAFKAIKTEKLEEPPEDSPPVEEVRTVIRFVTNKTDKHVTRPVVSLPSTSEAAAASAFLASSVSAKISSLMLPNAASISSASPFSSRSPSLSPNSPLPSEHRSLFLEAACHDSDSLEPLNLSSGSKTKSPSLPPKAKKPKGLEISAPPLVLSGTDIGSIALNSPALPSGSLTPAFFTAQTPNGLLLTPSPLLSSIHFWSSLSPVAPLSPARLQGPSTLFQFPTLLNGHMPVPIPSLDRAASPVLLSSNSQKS
# How it was run: as §1
# [10] = biological target: T7, FEV (Homo sapiens, UniProt Q99581 1-238)
# T7 sequence: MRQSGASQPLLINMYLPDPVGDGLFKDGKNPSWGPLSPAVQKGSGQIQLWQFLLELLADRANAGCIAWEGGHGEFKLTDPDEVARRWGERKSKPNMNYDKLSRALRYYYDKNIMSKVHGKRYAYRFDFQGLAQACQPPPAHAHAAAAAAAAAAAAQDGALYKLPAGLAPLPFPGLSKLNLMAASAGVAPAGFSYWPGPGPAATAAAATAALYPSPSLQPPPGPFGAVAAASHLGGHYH
# How it was run: as §1
# [11] = biological target: ETV5 (Homo sapiens, UniProt P41161 1-510)
# How it was run: as §1
# [12] = biological target: T8, SPIC (Homo sapiens, UniProt Q8N5J4 1-248)
# T8 sequence: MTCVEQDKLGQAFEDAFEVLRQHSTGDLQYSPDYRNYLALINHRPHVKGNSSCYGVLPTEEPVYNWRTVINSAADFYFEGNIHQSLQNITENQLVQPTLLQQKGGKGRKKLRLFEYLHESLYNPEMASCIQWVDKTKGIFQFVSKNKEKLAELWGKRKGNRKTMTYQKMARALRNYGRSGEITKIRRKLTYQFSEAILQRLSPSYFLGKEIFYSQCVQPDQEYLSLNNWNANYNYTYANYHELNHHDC
# How it was run: as §1
# [13] = biological target: ELF4 (Homo sapiens, UniProt Q99607 1-663)
# How it was run: as §1
# [14] = biological target: T9, ELK4 (Homo sapiens, UniProt P28324-2 1-405)
# T9 sequence: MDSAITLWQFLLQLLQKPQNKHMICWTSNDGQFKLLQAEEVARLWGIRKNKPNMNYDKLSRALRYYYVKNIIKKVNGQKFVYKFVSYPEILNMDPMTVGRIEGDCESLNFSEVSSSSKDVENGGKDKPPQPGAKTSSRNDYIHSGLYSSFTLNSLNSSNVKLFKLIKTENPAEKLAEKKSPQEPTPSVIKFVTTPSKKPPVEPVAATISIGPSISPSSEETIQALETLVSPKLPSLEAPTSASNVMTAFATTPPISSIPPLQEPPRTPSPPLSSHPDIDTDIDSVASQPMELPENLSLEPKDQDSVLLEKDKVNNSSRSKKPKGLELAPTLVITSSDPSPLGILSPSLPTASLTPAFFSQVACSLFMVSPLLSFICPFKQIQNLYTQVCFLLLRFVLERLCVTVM
# How it was run: as §1
# [15] = biological target: T10, ETV2 (Homo sapiens, UniProt O00321 1-342)
# T10 sequence: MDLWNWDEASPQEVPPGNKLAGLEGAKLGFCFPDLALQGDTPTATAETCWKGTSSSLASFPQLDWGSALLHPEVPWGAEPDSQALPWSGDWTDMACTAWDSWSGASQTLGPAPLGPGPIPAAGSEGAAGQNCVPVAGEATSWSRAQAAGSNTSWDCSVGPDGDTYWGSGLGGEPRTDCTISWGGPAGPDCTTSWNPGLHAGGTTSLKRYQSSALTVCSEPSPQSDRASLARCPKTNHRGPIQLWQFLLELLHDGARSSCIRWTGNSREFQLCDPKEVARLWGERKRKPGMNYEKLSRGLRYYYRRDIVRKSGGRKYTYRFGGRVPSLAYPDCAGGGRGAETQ
# How it was run: as §1
# [16] = biological target: T11, ELF3 (Homo sapiens, UniProt P78545 1-371)
# T11 sequence: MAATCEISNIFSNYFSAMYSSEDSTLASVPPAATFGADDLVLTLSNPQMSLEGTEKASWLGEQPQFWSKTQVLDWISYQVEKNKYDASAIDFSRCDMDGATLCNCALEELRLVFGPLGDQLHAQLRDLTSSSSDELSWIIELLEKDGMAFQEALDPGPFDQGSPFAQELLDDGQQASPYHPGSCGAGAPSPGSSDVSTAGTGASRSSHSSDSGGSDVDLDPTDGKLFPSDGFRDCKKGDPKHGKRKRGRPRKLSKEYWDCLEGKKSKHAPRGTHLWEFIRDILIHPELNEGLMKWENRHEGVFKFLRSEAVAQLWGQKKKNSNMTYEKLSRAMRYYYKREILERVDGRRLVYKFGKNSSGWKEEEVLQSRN
# How it was run: as §1
# [17] = biological target: ETV1 (Homo sapiens, UniProt P50549 1-477)
# How it was run: as §1
# Chain of SPIB (Q01892 whole entry): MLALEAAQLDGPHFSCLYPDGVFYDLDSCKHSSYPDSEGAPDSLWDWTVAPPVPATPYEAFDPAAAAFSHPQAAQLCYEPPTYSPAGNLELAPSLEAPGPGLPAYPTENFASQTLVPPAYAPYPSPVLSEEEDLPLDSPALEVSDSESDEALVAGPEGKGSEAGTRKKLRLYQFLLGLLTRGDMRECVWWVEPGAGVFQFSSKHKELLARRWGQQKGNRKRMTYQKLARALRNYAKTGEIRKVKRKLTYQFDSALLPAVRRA
# Chain of ETV1 (P50549 whole entry): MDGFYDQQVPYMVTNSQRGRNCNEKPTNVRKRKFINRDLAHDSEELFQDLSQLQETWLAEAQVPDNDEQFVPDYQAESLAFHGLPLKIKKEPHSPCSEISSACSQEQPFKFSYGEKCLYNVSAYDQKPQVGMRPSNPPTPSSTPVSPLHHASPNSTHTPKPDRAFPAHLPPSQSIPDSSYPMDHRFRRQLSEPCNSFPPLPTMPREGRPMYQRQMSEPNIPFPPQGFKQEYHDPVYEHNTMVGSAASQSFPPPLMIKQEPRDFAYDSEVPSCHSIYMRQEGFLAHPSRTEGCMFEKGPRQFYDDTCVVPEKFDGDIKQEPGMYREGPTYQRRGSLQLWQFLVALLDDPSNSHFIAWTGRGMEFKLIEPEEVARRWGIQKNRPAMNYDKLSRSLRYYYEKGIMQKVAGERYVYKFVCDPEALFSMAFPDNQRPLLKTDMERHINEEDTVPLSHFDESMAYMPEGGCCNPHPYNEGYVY
# Chain of ETV5 (P41161 whole entry): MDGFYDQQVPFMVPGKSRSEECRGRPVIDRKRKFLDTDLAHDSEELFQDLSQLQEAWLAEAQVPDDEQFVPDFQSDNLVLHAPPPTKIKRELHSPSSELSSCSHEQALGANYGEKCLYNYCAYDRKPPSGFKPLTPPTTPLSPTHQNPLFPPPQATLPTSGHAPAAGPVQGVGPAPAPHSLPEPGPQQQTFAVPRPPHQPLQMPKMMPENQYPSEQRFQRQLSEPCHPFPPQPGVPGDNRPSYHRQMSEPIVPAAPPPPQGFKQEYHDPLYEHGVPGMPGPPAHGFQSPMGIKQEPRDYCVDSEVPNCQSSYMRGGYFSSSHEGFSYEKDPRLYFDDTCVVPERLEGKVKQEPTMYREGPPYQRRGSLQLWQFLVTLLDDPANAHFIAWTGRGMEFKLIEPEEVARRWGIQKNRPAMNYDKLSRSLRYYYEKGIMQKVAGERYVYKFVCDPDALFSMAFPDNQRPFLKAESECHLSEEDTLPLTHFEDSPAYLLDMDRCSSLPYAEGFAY
# Chain of ELF4 (Q99607 whole entry): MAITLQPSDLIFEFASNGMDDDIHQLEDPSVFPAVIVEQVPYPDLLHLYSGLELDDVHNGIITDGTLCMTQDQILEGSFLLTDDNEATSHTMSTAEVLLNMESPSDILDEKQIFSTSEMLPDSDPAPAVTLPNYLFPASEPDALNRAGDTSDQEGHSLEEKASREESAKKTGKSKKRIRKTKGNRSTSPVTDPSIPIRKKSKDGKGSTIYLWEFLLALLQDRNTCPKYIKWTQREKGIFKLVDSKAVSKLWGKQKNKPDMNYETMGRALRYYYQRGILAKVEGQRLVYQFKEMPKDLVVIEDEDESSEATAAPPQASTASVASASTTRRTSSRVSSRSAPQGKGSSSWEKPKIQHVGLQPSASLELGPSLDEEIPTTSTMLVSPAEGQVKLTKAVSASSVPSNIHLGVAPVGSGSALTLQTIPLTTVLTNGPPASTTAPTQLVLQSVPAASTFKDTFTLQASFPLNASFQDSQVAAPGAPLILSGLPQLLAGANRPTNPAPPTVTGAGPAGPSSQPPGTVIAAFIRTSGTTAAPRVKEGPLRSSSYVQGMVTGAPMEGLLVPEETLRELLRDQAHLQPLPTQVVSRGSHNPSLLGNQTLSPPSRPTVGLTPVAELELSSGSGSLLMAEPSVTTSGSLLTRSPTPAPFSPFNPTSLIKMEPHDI
# Chain of ELF1 (P32519 whole entry): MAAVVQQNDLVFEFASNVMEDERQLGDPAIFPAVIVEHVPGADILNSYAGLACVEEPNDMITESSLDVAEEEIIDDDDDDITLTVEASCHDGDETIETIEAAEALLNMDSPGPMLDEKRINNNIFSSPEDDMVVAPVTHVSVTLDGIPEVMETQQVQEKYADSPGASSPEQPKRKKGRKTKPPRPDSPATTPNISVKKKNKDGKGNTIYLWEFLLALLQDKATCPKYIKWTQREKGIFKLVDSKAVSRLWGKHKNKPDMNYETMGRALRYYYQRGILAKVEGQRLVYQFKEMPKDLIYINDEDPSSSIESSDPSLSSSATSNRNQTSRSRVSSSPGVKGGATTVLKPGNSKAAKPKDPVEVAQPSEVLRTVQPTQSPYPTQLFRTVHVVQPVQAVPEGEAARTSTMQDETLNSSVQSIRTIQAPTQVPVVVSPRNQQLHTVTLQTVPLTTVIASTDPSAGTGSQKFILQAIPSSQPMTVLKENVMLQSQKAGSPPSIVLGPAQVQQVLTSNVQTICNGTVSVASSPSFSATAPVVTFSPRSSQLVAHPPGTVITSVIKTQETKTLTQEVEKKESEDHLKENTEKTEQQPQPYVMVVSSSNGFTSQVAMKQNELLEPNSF
sequence,measurement,setting,value
CGCACT,binding signal,[1],"1.12 fold enrichment (6-mer frequency, TF over GST control)"
same,binding signal,[2],"1.33 fold enrichment (6-mer frequency, TF over GST control)"
same,binding signal,[3],"1.28 fold enrichment (6-mer frequency, TF over GST control)"
same,binding signal,[4],"1.21 fold enrichment (6-mer frequency, TF over GST control)"
same,binding signal,[5],"1.22 fold enrichment (6-mer frequency, TF over GST control)"
same,binding signal,[6],"1.29 fold enrichment (6-mer frequency, TF over GST control)"
same,binding signal,[7],"1.41 fold enrichment (6-mer frequency, TF over GST control)"
same,binding signal,[8],"1.27 fold enrichment (6-mer frequency, TF over GST control)"
same,binding signal,[9],"1.24 fold enrichment (6-mer frequency, TF over GST control)"
same,binding signal,[10],"1.32 fold enrichment (6-mer frequency, TF over GST control)"
same,binding signal,[11],"1.28 fold enrichment (6-mer frequency, TF over GST control)"
same,binding signal,[12],"1.04 fold enrichment (6-mer frequency, TF over GST control)"
same,binding signal,[13],"1.29 fold enrichment (6-mer frequency, TF over GST control)"
same,binding signal,[14],"1.1 fold enrichment (6-mer frequency, TF over GST control)"
same,binding signal,[15],"1.29 fold enrichment (6-mer frequency, TF over GST control)"
same,binding signal,[16],"1.26 fold enrichment (6-mer frequency, TF over GST control)"
same,binding signal,[17],"1.23 fold enrichment (6-mer frequency, TF over GST control)"
